Laboratory results taken from PubChem BioAssay (NCI).
The panel holds about 79,000 compounds, 15% with a hit somewhere; the sample as a whole holds those more often. Activity calls are given as the source filed them. No stated cut-off is given here; in the data, active means growth inhibition above about 70%; inactive means the rest.

Columns and labels:
[1] = NCI Yeast Anticancer Drug Screen. Data for the rad50 strain (AID 155);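 further: 0% = growth of vehicle-only cultures of the same strain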; conditions: S. cerevisiae rad50 strain growth inhibition, active compounds read high
Summary of the method: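 A DNA repair-deficient yeast mutant serves as the test organism; compound-induced growth inhibition is calculated against vehicle-treated cells.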

[2] = NCI Yeast Anticancer Drug Screen. Data for the mec2-1 strain (AID 157); conditions: S. cerevisiae mec2-1 strain, active compounds read high
Summary of the method: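 Compounds were applied to mec2-1 yeast cells. Their growth was then compared with that of vehicle-treated cultures to give growth inhibition.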

[3] = NCI Yeast Anticancer Drug Screen. Data for the sgs1 mgt1 strain (AID 161);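 further: 0% = growth of cultures given vehicle only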; conditions: S. cerevisiae sgs1 mgt1 strain, active compounds read high
Summary of the method: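 Percent growth inhibition was derived by comparing compound-exposed mutant yeast with vehicle-exposed cultures. The strain carries alterations in DNA damage repair.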

[4] = NCI Yeast Anticancer Drug Screen. Data for the cln2 rad14 strain (AID 165);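 further: 0% = growth equal to vehicle treated cultures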; conditions: S. cerevisiae cln2 rad14 strain, active compounds read high
Summary of the method: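 Strain: cln2 rad14 yeast, altered in cell cycle control and DNA damage repair. Read-out: growth inhibition vs vehicle.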

[5] = NCI Yeast Anticancer Drug Screen. Data for the bub3 strain (AID 167); conditions: S. cerevisiae bub3 mutant strain, active compounds read high
Summary of the method: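 Inhibition values come from growth of compound-treated mutant yeast normalised to vehicle-treated controls.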

[6] = NCI Yeast Anticancer Drug Screen. Data for the mlh1 rad18 strain (AID 175); conditions: S. cerevisiae mlh1 rad18 strain growth inhibition, active compounds read high
Summary of the method: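 A repair-deficient yeast strain is exposed to test compound, and growth is scored relative to vehicle-treated controls.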

[7] = at 5.0 µM (retest, dose inferred, filed as 0.5)
[8] = at 50.0 µM (retest, dose inferred, filed as 5.0)

Measured: growth inhibition

COc1ccc(CC/C(=N/O)c2ccccc2)cc1
active: [1]; [8] 92% | [1]; at 50.0 µM 97% | [2]; [8] 97% | [2]; at 50.0 µM 96.9% | [3]; [8] 94% | [3]; at 50.0 µM 93.8% | [4]; [8] 74% | [4]; at 50.0 µM 97% | [5]; [8] 90% | [5]; at 50.0 µM 98% | [6]; [8] 96% | [6]; at 50.0 µM 96.9%
inactive: [1]; [7] 0% | [2]; [7] -3% | [3]; [7] 8% | [4]; [7] -10% | [5]; [7] 1% | [6]; [7] -9%

COc1ccc(C=C(C(=O)c2ccccc2)C(=O)c2ccccc2)cc1
inactive: [1]; [7] 12% | [2]; [7] -7% | [3]; [7] -6% | [4]; [7] 14% | [5]; [7] 16% | [6]; [7] -12%
active: [1]; [8] 95% | [1]; at 50.0 µM 91.3% | [2]; [8] 96% | [2]; at 50.0 µM 92.3% | [3]; [8] 94% | [3]; at 50.0 µM 91.3% | [4]; [8] 95% | [4]; at 50.0 µM 88.5% | [5]; [8] 98% | [5]; at 50.0 µM 92% | [6]; [8] 98% | [6]; at 50.0 µM 90.8%

Cc1ccc(-c2oc(C=Nc3ccccc3)c([N+](=O)[O-])c2-c2ccc(C)cc2)cc1
active: [1]; [8] 72% | [1]; at 50.0 µM 73.3% | [2]; [8] 70% | [3]; [8] 73% | [3]; at 50.0 µM 70.9% | [4]; [8] 74% | [5]; [8] 95% | [6]; [8] 91% | [6]; at 50.0 µM 75.8%
inactive: [1]; [7] 11% | [2]; [7] 13% | [2]; at 50.0 µM 64.5% | [3]; [7] 26% | [4]; [7] 36% | [4]; at 50.0 µM 42.2% | [5]; [7] 46% | [5]; at 50.0 µM 41.7% | [6]; [7] 52%

O=C(Nc1nc2c(ncn2C2CC(OC(=O)c3ccccc3)C(COC(=O)c3ccccc3)O2)c(=O)[nH]1)c1ccccc1 (stereo not given)
inactive: [1]; [7] 3% | [1]; [8] 5% | [1]; at 50.0 µM 55.5% | [2]; [7] 8% | [2]; [8] 12% | [2]; at 50.0 µM 38.5% | [3]; [7] -16% | [3]; [8] 33% | [3]; at 50.0 µM 69.6% | [5]; [7] 7% | [5]; [8] 10% | [5]; at 50.0 µM 57.6% | [6]; [7] 9% | [6]; [8] 12% | [6]; at 50.0 µM 60%

Cc1ccc(C(=O)OCCN2CCOCC2)c([N+](=O)[O-])c1OCc1ccccc1
inactive: [1]; [7] 14% | [1]; [8] 61% | [2]; [7] 18% | [2]; [8] 46% | [2]; at 50.0 µM 63.4% | [3]; [7] 13% | [5]; [7] 11% | [5]; [8] 65% | [5]; at 50.0 µM 68.5% | [6]; [7] 10% | [6]; [8] 58%
active: [1]; at 50.0 µM 73.2% | [3]; [8] 81% | [3]; at 50.0 µM 84.7% | [6]; at 50.0 µM 78.3%

CC(C)CCCC(C)C1CCC2C3CCC4=CC(O)CCC4(C)C3CCC12C (stereo not given)
active: [1]; [8] 96% | [1]; at 50.0 µM 93.8% | [2]; [8] 94% | [2]; at 50.0 µM 90.3% | [3]; [8] 92% | [3]; at 50.0 µM 93% | [4]; [8] 95% | [4]; at 50.0 µM 94.3% | [5]; [8] 97% | [5]; at 50.0 µM 94% | [6]; [8] 97% | [6]; at 50.0 µM 93.5%
inactive: [1]; [7] -5% | [2]; [7] 1% | [3]; [7] -2% | [4]; [7] -8% | [5]; [7] -5% | [6]; [7] -3%

C/C(=N\NC(=S)Nc1ccc(S(N)(=O)=O)cc1)c1ccccn1
active: [3]; [8] 84% | [5]; [8] 84% | [6]; [8] 70%
inactive: [1]; [7] 33% | [1]; [8] 64% | [1]; at 50.0 µM 63.5% | [2]; [7] 25% | [2]; [8] 65% | [2]; at 50.0 µM 42.8% | [3]; [7] 34% | [3]; at 50.0 µM 28.9% | [4]; [7] 20% | [4]; [8] 67% | [4]; at 50.0 µM 24.5% | [5]; [7] 41% | [5]; at 50.0 µM 37.6% | [6]; [7] 39% | [6]; at 50.0 µM 64%

Cc1ccc(C2(O)CCN(Cc3ccccc3)CC2)cc1
inactive: [1]; [7] 30% | [1]; at 50.0 µM 56.5% | [2]; [7] 39% | [2]; at 50.0 µM 8.3% | [3]; [7] 47% | [4]; at 50.0 µM 61.8% | [6]; [7] 37% | [6]; at 50.0 µM 47%
active: [1]; [8] 85% | [2]; [8] 99% | [3]; [8] 72% | [3]; at 50.0 µM 70% | [4]; [7] 75% | [4]; [8] 89% | [6]; [8] 98%

CCCCCCSc1nc2ccc(N=Cc3ccccc3O)cc2s1
active: [1]; [7] 90% | [1]; [8] 89% | [1]; at 50.0 µM 81.8% | [2]; [7] 83% | [2]; [8] 91% | [5]; [8] 86% | [6]; [7] 86% | [6]; [8] 88% | [6]; at 50.0 µM 80.1%
inactive: [2]; at 50.0 µM 55.2% | [4]; [7] 58% | [4]; [8] 65% | [4]; at 50.0 µM 48% | [5]; [7] 55% | [5]; at 50.0 µM 15.2%
